Assay results published in PubChem BioAssay.
Active and inactive are the calls of the source.

Assays:
[1] = binders of probe aFSTL3 on microarray, primary screen, stem cell growth factor project, biochemical, small-molecule microarray, fluorescence 635/667 (AID 1064); settings: higher = more signal;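 also: measures binding of the biotinylated anti-FSTL3 antibody to printed compounds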
[2] = binders from COS7 lysate, DM2A8 probe, primary screen, torsin A project, cell lysate, small-molecule microarray, fluorescence 635/667 (AID 1065); settings: higher = more signal, COS7 lysate expressing mutant human TOR1A
[3] = binders of probe aFGF2 on microarray, primary screen, stem cell growth factor project, biochemical, small-molecule microarray, fluorescence 635/667 (AID 1067); settings: higher = more signal;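 also: measures binding of biotinylated aFGF2 protein to printed compounds on slides; z-score merges feature fluorescence and signal-to-noise across triplicate slides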
[4] = binders of probe aFGF10 on microarray, primary screen, stem cell growth factor project, biochemical, small-molecule microarray, fluorescence 635/667 (AID 1071); settings: higher = more signal;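 also: score merges 667 nm spot intensity and signal to noise from triplicate slides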
[5] = target: Neurogenic locus notch homolog protein 2 (Homo sapiens) (UniProt Q04721); test: Notch2 binders on small-molecule microarrays, primary screen, biochemical, small-molecule microarray, 635 nm fluorescence, stem cell growth factors (AID 1073); settings: Notch2 binding, higher = more signal
[6] = target: Pro-neuregulin-1, membrane-bound isoform (Homo sapiens) (UniProt Q02297); test: NRG1 binders on small-molecule microarrays, primary screen, psychiatric disease protein project, biochemical, small-molecule microarray, fluorescence 635/667 (AID 1075); settings: NRG1 binding, 635 nm fluorescence, higher = more signal;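 also: score combines 667 nm spot fluorescence with signal to noise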
[7] = tested on: Neuregulin-1 EGF-like domain; test: binders of neuregulin-1 EGF-like domain, primary screen, biochemical, small-molecule microarray, 635 nm fluorescence (AID 1081); settings: small-molecule microarray binding, higher = more signal;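 also: binding of the protein to compounds printed on small-molecule microarray slides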
[8] = FRG1 promoter luciferase signal modulators, primary screen, FRG1 inhibition for FSHD, cell-based, C2C12 myotubes, firefly/Renilla luciferase, luminescence (AID 1084); settings: higher = more signal, called active from +8 up or from −8 down
[9] = binders of probe aFST on microarray, primary screen, stem cell growth factor project, biochemical, small-molecule microarray, fluorescence 635/667 (AID 1086); settings: higher = more signal;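 also: score merges 667 nm fluorescence with signal-to-noise of each printed compound spot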
[10] = binders of probe aHhip on microarray, primary screen, stem cell growth factor project, biochemical, small-molecule microarray, fluorescence 635/667 (AID 1087); settings: higher = more signal;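 also: score merges spot fluorescence at 667nm with spot signal to noise ratio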
[11] = tested on: PRMT1 (protein arginine N-methyltransferase 1); test: PRMT1 binders on small-molecule microarrays, primary screen, biochemical, small-molecule microarray, 635 nm fluorescence (AID 1088); settings: small-molecule microarray binding, higher = more signal;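 also: binding of Prmt1 protein to compounds spotted on small-molecule microarray slides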
[12] = yeast growth modulation, basal conditions, primary screen, YJM789 clinical isolate, OD600, 24 h (AID 1089);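 also: growth of clinical yeast isolate S. cerevisiae YJM 789 seeded 1000 cells per well; test concentration not given here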; settings: S. cerevisiae YJM789 growth, higher = more signal, called active from +8 up or from −8 down
[13] = fission yeast growth modulation, primary screen, strain 972, OD600, 24 h, no modulator (AID 1090);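 also: basal condition with compound alone and no growth modifier present; test concentration not given here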; settings: S. pombe 972 growth, higher = more signal, called active from +8 up or from −8 down
[14] = S. cerevisiae growth modulation with rapamycin, primary screen, strain BY4716, OD600, 96 h (AID 1091); settings: higher = more signal, called active from +8 up or from −8 down; also: test concentration not given here
[15] = target: Torsin-1A-interacting protein 2 (Homo sapiens) (UniProt Q8NFQ8); test: LULL1 binders on small-molecule microarray, primary screen, cell lysate, human LULL1 lysate, 635/667 nm fluorescence (AID 1092); settings: hLULL1 lysate binding, 635 nm fluorescence, higher = more signal;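 also: probe is lysate of COS7 cells overexpressing human LULL1; score merges per-feature 667 nm fluorescence with signal-to-noise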
[16] = E. coli growth modulation, two-sided OD650, primary screen, E. coli filamentation project, strain DRC41, 24 h (AID 1093); settings: OD650, 24 h, higher = more signal, called active from +8 up or from −8 down;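 also: MC1000 strain lacking acrAB efflux and sulA so SOS filamentation is blocked; test concentration not given here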
[17] = small-molecule microarray binders of probe aLefty2, primary screen, biochemical, biotinylated probe, 635/667 nm fluorescence (AID 1094); settings: higher = more signal;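 also: score merges spot fluorescence near 667 nm with spot signal-to-noise ratio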
[18] = tested on: Noggin (protein binding on small-molecule microarray); test: Noggin binders on small-molecule microarray, primary screen, biochemical, 635/667 nm fluorescence (AID 1095); settings: 635 nm fluorescence, higher = more signal;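 also: score merges 667 nm feature fluorescence with signal to noise over triplicate slides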
[19] = target: Neurogenic locus notch homolog protein 3 (Homo sapiens) (UniProt Q9UM47); test: NOTCH3 binders on small-molecule microarray, primary screen, biochemical, 635/667 nm fluorescence (AID 1096); settings: NOTCH3 binding, 635 nm fluorescence, higher = more signal
[20] = small-molecule microarray binders of probe aEGFR, primary screen, biochemical, biotinylated probe, 635/667 nm fluorescence (AID 1097); settings: higher = more signal;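 also: probe is a biotinylated anti-EGFR antibody binding compounds printed on slides; score combines fluorescence near 667 nm and signal to noise of each spot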

Chain of Pro-neuregulin-1, membrane-bound isoform (Homo sapiens) (Q02297 whole entry, looked up, the tested form may be a part, canonical isoform): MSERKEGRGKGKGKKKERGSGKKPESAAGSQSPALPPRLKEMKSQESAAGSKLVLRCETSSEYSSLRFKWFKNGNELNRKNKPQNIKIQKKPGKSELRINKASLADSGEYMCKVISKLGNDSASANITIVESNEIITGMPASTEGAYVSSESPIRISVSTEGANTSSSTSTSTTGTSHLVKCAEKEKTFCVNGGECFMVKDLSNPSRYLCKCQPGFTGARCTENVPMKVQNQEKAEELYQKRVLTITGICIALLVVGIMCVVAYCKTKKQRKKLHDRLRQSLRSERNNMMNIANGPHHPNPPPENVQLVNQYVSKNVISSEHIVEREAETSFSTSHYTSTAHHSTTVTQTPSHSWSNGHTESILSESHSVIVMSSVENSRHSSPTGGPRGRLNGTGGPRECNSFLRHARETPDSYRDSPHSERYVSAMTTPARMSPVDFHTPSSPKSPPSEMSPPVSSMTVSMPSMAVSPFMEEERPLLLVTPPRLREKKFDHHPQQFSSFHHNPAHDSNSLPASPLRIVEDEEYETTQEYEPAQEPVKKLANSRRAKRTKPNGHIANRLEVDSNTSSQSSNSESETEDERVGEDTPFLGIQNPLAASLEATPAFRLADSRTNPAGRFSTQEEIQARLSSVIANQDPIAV
Chain of Neurogenic locus notch homolog protein 3 (Homo sapiens) (Q9UM47 whole entry, looked up): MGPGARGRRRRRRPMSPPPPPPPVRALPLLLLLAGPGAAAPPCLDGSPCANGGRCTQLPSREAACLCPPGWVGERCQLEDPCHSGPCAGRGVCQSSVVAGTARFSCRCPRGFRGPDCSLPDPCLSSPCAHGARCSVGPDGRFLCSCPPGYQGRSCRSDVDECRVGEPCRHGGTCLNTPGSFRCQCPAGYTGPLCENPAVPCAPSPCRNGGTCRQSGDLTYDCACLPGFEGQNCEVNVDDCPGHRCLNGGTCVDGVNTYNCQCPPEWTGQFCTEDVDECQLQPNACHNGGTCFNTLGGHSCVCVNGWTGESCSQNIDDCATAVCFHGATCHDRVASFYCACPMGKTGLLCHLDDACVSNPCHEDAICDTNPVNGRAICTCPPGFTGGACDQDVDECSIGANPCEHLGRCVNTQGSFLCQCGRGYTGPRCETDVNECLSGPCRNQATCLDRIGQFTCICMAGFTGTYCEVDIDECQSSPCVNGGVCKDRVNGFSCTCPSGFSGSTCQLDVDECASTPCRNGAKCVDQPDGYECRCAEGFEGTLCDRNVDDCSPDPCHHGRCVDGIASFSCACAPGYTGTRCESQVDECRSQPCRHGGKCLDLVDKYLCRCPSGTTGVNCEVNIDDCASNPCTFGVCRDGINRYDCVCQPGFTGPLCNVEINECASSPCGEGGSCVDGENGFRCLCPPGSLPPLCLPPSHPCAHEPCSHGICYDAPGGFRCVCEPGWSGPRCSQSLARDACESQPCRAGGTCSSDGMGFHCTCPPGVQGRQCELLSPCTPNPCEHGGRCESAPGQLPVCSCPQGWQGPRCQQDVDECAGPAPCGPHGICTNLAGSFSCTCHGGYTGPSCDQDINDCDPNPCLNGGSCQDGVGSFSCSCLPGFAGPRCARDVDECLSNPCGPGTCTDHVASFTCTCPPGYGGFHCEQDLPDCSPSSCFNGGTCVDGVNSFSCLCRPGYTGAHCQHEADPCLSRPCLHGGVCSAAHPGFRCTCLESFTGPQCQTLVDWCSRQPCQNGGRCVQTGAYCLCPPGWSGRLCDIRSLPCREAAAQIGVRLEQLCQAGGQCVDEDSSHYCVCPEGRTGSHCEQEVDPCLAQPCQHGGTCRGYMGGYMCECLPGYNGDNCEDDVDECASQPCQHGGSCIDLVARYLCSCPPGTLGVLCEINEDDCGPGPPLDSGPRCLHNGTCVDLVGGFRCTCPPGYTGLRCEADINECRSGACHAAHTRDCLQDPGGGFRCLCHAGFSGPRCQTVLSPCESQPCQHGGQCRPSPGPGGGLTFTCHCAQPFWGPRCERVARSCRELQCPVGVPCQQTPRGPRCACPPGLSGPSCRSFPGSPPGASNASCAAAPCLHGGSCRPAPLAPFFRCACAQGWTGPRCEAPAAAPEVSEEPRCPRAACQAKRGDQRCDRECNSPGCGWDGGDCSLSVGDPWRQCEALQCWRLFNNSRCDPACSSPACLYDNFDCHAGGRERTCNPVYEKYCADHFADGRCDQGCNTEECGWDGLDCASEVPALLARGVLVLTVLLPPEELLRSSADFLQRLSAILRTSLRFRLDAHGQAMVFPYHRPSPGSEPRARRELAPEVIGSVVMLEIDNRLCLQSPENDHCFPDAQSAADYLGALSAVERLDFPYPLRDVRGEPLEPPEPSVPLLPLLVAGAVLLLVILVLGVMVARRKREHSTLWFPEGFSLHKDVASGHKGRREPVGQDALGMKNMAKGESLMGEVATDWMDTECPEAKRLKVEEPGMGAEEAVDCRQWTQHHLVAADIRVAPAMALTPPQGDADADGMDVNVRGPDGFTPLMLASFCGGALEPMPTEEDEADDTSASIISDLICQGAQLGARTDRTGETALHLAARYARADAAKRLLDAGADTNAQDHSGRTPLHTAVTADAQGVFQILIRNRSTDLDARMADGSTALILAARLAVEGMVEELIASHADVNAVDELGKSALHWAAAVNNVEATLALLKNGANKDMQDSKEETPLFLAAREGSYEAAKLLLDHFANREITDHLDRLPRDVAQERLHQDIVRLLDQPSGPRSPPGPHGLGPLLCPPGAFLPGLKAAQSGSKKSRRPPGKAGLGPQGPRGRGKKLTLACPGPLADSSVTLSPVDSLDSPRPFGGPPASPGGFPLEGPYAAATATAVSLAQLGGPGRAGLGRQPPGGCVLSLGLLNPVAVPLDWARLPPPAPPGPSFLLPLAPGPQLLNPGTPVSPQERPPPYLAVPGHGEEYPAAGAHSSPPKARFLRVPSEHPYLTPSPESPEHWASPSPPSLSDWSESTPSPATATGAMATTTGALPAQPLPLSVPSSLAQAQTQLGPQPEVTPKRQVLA
Chain of Torsin-1A-interacting protein 2 (Homo sapiens) (Q8NFQ8 whole entry, looked up): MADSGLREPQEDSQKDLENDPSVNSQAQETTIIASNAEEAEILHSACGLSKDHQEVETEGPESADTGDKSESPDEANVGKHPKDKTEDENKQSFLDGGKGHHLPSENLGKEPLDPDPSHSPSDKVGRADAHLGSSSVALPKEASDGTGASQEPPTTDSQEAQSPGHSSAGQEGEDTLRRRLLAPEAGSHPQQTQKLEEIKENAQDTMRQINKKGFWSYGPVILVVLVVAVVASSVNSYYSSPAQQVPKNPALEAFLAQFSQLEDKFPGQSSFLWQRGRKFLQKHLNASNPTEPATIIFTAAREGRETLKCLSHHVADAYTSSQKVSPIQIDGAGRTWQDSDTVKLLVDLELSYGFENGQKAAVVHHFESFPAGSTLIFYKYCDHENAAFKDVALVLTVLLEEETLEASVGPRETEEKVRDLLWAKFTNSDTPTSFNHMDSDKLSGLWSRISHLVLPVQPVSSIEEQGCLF

Structure (SMILES) | composite z-score [1] | composite z-score [2] | composite z-score [3] | composite z-score [4] | composite z-score [5] | composite z-score [6] | composite z-score [7] | z-score [8] | composite z-score [9] | composite z-score [10] | composite z-score [11] | z-score [12] | z-score [13] | z-score [14] | composite z-score [15] | z-score [16] | composite z-score [17] | composite z-score [18] | composite z-score [19] | composite z-score [20]
NC(=O)NCC#Cc1ccc2c(c1)[C@]1(C(=O)N2)[C@H](c2ccc(OCCO)cc2)N2[C@H](c3ccccc3)[C@H](c3ccccc3)OC(=O)[C@H]2[C@@H]1C(=O)Nc1nc2ccccc2s1 | 1.02 | -0.528 | -0.0953 | 0.0777 | -0.442 | -0.214 | -0.748 | 2.5 (inactive) | 0.668 | -0.132 | -0.136 | 2.55 (inactive) | 0.766 (inactive) | 4.18 (inactive) | 0.759 | 2.26 (inactive) | 0.289 | -0.17 | -0.0446 | -0.0946
COc1ccc(C#Cc2ccc3c(c2)[C@]2(C(=O)N3)[C@H](c3ccc(O)cc3)N3[C@H](c4ccccc4)[C@H](c4ccccc4)OC(=O)[C@H]3[C@@H]2C(N)=O)cc1 | 0.573 | 0.395 | 0.0519 | 0.889 | -0.695 | 1.68 | 0.785 | 0.532 (inactive) | -0.235 | -0.24 | 0.632 | 1.46 (inactive) | -1.02 (inactive) | 2.73 (inactive) | 2.14 | 1.68 (inactive) | -0.2 | -0.877 | -0.854 | -0.401
CC1CC/C=C\[C@H]2OC34C=CCN(C(C)C)C(=O)[C@H]3N(C(CO)C(C)C)C(=O)[C@@H]4C2C(=O)O1 (stereo not given in full) | 1.54 | -0.267 | -0.0985 | -0.365 | -0.662 | -0.593 | 0.475 | -0.416 (inactive) | -0.422 | -0.0994 | -0.825 | 0.959 (inactive) | -1.84 (inactive) | -0.631 (inactive) | 1.55 | 2.14 (inactive) | -0.0229 | -0.684 | -0.274 | -0.154
CCCCCCC#C[Si](O[C@H](c1ccccc1)c1cn(Cc2ccccc2)nn1)(C(C)C)C(C)C | -0.331 | -0.0435 | 0.0339 | 0.388 | 0.433 | -0.0854 | -0.0419 | -0.494 (inactive) | 0.129 | 0.243 | 0.63 | -0.501 (inactive) | -1.19 (inactive) | -0.287 (inactive) | 0.468 | 2.25 (inactive) | -0.0153 | 0.977 | 0.6 | 0.0334
CC(C)N1C(=O)c2ccccc2[C@@H](C(=O)NCc2ccccc2)[C@@H]1c1ccc(CO)cc1 | -0.0604 | 0.317 | -0.0806 | -0.723 | -0.423 | 0.844 | 1.15 | -0.331 (inactive) | -0.0768 | -0.141 | -0.238 | 0.582 (inactive) | -0.579 (inactive) | 1.31 (inactive) | 0.979 | 0.846 (inactive) | -0.109 | -0.608 | -0.904 | -0.273
CO[C@H]1O[C@H](CO)[C@@H](OC(=O)CCc2ccccc2)[C@@H]2OC(=O)[C@H](Cc3ccccc3)C/C=C/C[C@@H](Cc3ccccc3)C(=O)O[C@@H]12 | -0.0198 | -0.106 | -0.134 | -0.357 | -0.512 | 0.92 | 1.14 | -1.51 (inactive) | -0.306 | -0.337 | 0.696 | -0.696 (inactive) | -2.18 (inactive) | 11.3 (active) | 1.4 | 1.98 (inactive) | -0.0905 | -0.748 | -0.033 | -0.347
NCCCCCCNC(=O)[C@@H]1C[C@@H]2C(=O)N[C@@H](Cc3ccccc3)C(=O)N2[C@@H]1c1ccc(O)cc1 | 1.38 | 0.757 | -0.0715 | -0.113 | 0.179 | 1.25 | 1.33 | 0.611 (inactive) | 0.422 | -0.265 | 0.914 | -0.507 (inactive) | -1.11 (inactive) | -0.373 (inactive) | 1.36 | 0.792 (inactive) | 0.635 | 0.561 | 0.164 | -0.063
O=C(NO)[C@]1(Cc2ccccc2)N=C(c2ccc(OCCCO)cc2)O[C@@H]1c1ccccc1 | 0.464 | 1.2 | -0.246 | -0.134 | -0.66 | 0.545 | -0.921 | -1.62 (inactive) | 0.14 | -0.0645 | -0.269 | -4.96 (inactive) | -3.08 (inactive) | -1.94 (inactive) | -0.231 | 3.42 (inactive) | 0.0204 | -0.0613 | -1.1 | -0.174
CC(C)(C)OC(=O)CC[C@]1(C(=O)NCc2ccccc2)COC(c2ccc(OCCCO)cc2)=N1 | 0.508 | 1.3 | -0.0675 | 0.0174 | 0.431 | 1.79 | 1.1 | -2.97 (inactive) | 0.613 | -0.0047 | 0.712 | -1.08 (inactive) | -0.413 (inactive) | -1.64 (inactive) | 3.14 | 1.93 (inactive) | 0.0325 | -0.148 | -0.0559 | -0.058
COC(=O)C1=CC(c2ccc(CO)cc2)=CC(C2CC2)N(C)C=C1C(=O)OC (stereo not given) | 0.315 | 0.903 | -0.0538 | -0.0649 | 0.115 | 1.61 | 0.97 | -1.67 (inactive) | 0.0593 | -0.0994 | 1.31 | -5.61 (inactive) | -4.93 (inactive) | -2.41 (inactive) | 2.6 | 0.585 (inactive) | -0.141 | -0.946 | -0.464 | -0.154
